Experimental data as given in ChEMBL document CHEMBL1961873, “Compounds: GSK PKIS; Assays: Nanosyn kinase panel” (2012).

How the values were obtained:
[1] = target: T1, Serine/threonine-protein kinase D2 (Homo sapiens) (UniProt Q9BZL6); settings: at 1 µM;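 also: mean value of PRKD2 inhibition, from the GSK PKIS screening panel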
T1 sequence (whole entry): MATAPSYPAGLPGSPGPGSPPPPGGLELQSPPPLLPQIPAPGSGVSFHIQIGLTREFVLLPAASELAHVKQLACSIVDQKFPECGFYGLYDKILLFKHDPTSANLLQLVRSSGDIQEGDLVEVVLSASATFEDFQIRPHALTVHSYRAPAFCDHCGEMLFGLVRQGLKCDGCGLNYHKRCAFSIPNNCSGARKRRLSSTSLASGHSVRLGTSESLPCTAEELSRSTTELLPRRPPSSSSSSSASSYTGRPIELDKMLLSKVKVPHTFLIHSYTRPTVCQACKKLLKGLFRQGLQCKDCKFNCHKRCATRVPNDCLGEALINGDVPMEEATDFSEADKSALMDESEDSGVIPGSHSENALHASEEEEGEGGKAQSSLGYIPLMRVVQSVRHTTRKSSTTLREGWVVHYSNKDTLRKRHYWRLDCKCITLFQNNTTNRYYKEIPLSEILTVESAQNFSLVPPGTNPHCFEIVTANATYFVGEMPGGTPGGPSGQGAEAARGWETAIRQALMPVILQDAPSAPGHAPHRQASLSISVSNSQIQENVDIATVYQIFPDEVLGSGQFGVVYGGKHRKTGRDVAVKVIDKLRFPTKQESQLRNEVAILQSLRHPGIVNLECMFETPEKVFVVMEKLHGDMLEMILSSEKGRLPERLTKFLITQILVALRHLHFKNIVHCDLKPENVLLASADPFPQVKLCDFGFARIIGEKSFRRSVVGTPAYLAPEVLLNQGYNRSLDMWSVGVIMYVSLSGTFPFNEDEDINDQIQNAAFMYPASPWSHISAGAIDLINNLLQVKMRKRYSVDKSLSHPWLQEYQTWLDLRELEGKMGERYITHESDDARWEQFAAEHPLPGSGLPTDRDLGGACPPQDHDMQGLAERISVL

[2] = target: T2, Serine/threonine-protein kinase D3 (Homo sapiens) (UniProt O94806); settings: at 0.1 µM
T2 sequence (whole entry): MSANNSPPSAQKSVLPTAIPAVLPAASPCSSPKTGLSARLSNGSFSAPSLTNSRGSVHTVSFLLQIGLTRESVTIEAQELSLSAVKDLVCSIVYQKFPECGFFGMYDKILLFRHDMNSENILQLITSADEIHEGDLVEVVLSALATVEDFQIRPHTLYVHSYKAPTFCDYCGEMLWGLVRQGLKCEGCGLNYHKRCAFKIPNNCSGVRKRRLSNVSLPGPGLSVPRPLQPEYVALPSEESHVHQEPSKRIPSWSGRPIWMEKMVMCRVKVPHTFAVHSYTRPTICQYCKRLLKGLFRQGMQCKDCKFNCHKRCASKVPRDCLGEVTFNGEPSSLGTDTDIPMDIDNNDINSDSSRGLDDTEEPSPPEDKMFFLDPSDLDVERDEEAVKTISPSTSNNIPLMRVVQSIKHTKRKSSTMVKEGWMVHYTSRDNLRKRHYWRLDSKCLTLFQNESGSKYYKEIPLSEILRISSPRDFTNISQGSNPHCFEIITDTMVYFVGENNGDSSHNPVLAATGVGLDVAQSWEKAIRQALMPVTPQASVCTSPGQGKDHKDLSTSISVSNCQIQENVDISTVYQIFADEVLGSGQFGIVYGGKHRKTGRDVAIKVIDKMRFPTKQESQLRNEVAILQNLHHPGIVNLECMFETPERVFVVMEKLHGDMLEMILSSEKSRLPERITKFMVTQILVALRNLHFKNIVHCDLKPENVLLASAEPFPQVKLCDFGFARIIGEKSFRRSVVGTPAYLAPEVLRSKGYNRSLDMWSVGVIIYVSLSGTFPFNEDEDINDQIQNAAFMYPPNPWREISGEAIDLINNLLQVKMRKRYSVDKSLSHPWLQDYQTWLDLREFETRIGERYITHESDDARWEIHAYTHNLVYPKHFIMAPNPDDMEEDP

[3] = target: T2, Serine/threonine-protein kinase D3 (Homo sapiens); settings: at 1 µM
[4] = target: T3, cGMP-dependent protein kinase 1 (Homo sapiens) (UniProt Q13976); settings: at 0.1 µM
T3 sequence (whole entry): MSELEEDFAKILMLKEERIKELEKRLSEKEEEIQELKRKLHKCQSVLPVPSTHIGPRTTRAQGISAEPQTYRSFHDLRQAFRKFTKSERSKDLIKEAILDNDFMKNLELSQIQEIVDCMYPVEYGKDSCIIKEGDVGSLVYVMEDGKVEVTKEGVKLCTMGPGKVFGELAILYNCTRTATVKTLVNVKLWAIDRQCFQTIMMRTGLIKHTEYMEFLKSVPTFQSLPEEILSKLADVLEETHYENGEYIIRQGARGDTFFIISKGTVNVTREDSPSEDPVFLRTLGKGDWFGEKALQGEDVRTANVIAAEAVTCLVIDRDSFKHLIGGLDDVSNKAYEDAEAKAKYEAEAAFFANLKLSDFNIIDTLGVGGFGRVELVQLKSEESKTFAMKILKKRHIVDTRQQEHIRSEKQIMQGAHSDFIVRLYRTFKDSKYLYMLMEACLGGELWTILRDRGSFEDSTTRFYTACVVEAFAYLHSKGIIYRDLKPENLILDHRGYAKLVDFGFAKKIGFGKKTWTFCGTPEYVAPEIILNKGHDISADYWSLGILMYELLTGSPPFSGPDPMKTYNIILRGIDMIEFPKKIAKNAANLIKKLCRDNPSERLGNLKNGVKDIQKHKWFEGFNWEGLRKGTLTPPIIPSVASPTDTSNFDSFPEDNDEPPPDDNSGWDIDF

[5] = target: T3, cGMP-dependent protein kinase 1 (Homo sapiens); settings: at 1 µM
[6] = target: T4, cGMP-dependent protein kinase 2 (Homo sapiens) (UniProt Q13237); settings: at 0.1 µM
T4 sequence (whole entry): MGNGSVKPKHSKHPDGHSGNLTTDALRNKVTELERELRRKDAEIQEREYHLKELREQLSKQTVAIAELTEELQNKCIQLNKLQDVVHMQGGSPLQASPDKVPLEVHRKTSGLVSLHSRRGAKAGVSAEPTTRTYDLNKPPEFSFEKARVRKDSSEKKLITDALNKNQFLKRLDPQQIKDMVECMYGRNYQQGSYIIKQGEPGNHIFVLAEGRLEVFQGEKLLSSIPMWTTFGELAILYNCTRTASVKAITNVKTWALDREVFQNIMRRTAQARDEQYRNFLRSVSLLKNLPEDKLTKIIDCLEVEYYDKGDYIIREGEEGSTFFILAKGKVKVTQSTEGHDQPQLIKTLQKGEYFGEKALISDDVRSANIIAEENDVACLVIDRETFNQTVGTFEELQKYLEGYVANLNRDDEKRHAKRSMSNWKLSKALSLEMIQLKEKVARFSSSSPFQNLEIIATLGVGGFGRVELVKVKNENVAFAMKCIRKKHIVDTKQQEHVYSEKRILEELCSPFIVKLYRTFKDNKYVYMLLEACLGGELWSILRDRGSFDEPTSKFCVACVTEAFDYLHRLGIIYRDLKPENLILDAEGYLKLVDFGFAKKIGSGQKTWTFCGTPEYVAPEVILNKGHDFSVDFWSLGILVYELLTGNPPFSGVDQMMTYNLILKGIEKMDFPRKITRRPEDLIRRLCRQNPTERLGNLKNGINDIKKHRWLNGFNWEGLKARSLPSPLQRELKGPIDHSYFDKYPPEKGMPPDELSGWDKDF

[7] = target: T4, cGMP-dependent protein kinase 2 (Homo sapiens); settings: at 1 µM
[8] = target: T5, cAMP-dependent protein kinase catalytic subunit PRKX (Homo sapiens) (UniProt P51817); settings: at 0.1 µM
T5 sequence (whole entry): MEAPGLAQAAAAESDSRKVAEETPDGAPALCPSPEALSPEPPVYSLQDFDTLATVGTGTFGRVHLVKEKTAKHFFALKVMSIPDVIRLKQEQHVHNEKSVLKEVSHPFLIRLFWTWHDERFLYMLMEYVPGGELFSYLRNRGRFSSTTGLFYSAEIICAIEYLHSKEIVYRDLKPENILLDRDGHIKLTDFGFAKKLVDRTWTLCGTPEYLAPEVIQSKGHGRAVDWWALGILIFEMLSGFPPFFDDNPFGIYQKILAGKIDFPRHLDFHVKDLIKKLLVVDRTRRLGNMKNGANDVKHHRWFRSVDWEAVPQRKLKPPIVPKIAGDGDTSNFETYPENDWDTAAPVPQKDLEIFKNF

[9] = target: T5, cAMP-dependent protein kinase catalytic subunit PRKX (Homo sapiens); settings: at 1 µM
[10] = target: Rho-associated protein kinase 1 (Homo sapiens) (UniProt Q13464); settings: at 0.1 µM;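 also: values are mean percent inhibition of ROCK1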
Rho-associated protein kinase 1 (Homo sapiens), sequence (Q13464 2-1354 limits assumed): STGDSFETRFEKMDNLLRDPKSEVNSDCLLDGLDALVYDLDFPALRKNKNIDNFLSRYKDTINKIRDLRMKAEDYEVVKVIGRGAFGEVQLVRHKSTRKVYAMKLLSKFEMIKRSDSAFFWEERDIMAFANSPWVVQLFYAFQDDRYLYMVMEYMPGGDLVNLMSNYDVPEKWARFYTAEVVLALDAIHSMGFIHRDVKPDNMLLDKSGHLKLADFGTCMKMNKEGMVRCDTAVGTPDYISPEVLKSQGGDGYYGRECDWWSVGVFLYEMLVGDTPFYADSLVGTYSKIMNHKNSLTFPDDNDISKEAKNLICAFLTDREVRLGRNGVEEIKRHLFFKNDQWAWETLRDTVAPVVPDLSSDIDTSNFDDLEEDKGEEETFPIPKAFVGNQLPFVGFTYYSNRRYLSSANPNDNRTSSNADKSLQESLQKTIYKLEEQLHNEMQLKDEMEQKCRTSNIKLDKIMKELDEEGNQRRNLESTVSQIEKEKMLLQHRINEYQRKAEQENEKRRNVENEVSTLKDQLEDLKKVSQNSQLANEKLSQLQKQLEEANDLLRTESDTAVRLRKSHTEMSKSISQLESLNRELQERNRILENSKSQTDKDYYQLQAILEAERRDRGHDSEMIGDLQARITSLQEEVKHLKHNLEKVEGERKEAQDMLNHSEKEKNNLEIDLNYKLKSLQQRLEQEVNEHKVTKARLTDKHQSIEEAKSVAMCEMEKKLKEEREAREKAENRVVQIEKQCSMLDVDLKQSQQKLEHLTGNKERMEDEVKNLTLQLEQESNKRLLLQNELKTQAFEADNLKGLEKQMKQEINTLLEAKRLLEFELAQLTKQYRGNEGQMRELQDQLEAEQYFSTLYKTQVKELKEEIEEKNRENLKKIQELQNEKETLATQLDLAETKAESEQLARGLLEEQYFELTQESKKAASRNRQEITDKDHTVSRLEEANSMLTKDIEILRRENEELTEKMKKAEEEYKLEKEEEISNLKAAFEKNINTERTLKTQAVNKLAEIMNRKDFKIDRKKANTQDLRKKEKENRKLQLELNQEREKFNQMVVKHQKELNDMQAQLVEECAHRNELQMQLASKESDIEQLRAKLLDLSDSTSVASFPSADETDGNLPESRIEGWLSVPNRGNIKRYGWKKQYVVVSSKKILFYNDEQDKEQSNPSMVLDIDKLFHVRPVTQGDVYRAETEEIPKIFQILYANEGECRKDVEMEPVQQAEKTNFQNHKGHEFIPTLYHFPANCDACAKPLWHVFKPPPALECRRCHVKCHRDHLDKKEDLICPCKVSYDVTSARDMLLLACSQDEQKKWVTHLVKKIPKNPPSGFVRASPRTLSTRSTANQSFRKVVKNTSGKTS

Structure (SMILES)	inhibition [1] [%]	inhibition [2] [%]	inhibition [3] [%]	inhibition [4] [%]	inhibition [5] [%]	inhibition [6] [%]	inhibition [7] [%]	inhibition [8] [%]	inhibition [9] [%]	inhibition [10] [%]
NS(=O)(=O)c1ccc(N/N=C2\C(=O)Nc3ccc(C(=O)NCCc4c[nH]cn4)cc32)cc1	32.9	7.41	38.6	23.6	70.1	9.57	50.8	2.93	12.2	1.37
CS(=O)(=O)Nc1ccc(N/C=C2\C(=O)Nc3ccccc32)cc1	2.63	-1.78	-0.06	-1.67	-1.49	-0.94	3.29	-0.88	0.66	-0.53
Cc1cccc(-c2n[nH]cc2-c2ccc3ncccc3n2)n1	46.9	2.2	30.5	1.36	0.89	0.94	0.72	0.91	1.8	0.48
CS(=O)(=O)CCNCc1ccc(-c2ccc3ncnc(Nc4ccc(OCc5cccc(F)c5)c(C(F)(F)F)c4)c3c2)o1	5.13	4.32	3.88	2.84	5.15	1.78	3.11	2.44	4.07	1.46
CN1CCC(C(=O)Nc2n[nH]c3nnc(-c4ccccc4)cc23)CC1	6.42	4.65	5.47	3.6	5.14	2.49	4.4	3.15	6.09	7.45
CCc1cccc(NC(=O)Nc2ccc(Oc3ccc4nc(NC(=O)OC)[nH]c4c3)cc2)c1	1.88	1.72	0.75	-0.2	3.08	0.88	0.86	0.91	3.18	12.1
COc1cc2ncn(-c3cc(O[C@H](C)c4ccccc4Cl)c(C(N)=O)s3)c2cc1OC	4.06	2.93	2.62	3.62	4.56	3.5	5.66	2.91	–	1.18
Cn1cc(C=C2C(=O)Nc3cccnc32)c2ccccc21	9.92	3.79	10.3	1.8	3.04	1.83	3.03	0.64	0.1	1.45
COC(=O)Nc1nc2cc(Oc3ccc(NC(=O)Nc4cccc(C(=O)O)c4)cc3)ccc2[nH]1	-1.55	-2.32	-3.85	-0.28	2.77	1.1	0.86	0.76	1.8	0.24
O=C1NC(=O)C(c2ccc(Cl)cc2)=C1Nc1ccc(Cl)c(C(=O)O)c1	-0.34	-1.37	-0.38	-0.49	-0.47	-1.52	-0.68	-1.61	-1.33	-0.15
Fc1cccc(COc2ccc(Nc3ncnc4cc(-c5ccc[nH]5)sc34)cc2Cl)c1	-2.9	-1.25	-2.13	3.64	4.28	2.82	2.46	2	3.5	0.2
[O-][S+]1CCN(Cc2ccc(-c3ccc4ncnc(Nc5ccc(OCc6ccccc6)c(F)c5)c4c3)o2)CC1	4.32	2.88	3.26	1.05	3.37	0.25	2.79	0.09	-1.73	-0.61
CNC(=O)c1cncc(/C=C/c2c(Cl)cccc2Cl)c1	3.77	1.19	4.45	4.02	5.23	1.23	4.56	1.86	1.79	1.46
NCc1ccc(-c2nc(-c3ccc(Cl)c(O)c3)c(-c3ccncc3)[nH]2)cc1	4.23	0.72	1.93	0.03	2.4	-0.25	3.58	-0.67	-2.14	-0.61
COc1ccccc1Nc1ncc(-c2ccccc2)o1	2.18	4.57	4.66	3.64	1.96	3.07	2.81	2.55	3.03	2.99
CCn1c(-c2nonc2N)nc2c(C#CC(C)(C)O)nc(OC[C@@H](N)c3ccccc3)cc21	8.54	-0.8	8.35	17.7	63.5	35.9	73.3	78.2	79.3	5.46
COc1ccc(COc2ccc(Cc3cnc(N)nc3N)cc2OC)cc1	4.2	0.01	2.56	4.15	3.2	2.89	3.2	2.09	1.07	2.35
